From ChEMBL document CHEMBL2218924, “A broad activity screen in support of a chemogenomic map for kinase signalling research and drug discovery” (Biochem J, 2013)

Experiments:
[1] = target: T1, Muscle, skeletal receptor tyrosine-protein kinase (Homo sapiens) (UniProt O15146); details: at 1 µM
T1 sequence (whole entry): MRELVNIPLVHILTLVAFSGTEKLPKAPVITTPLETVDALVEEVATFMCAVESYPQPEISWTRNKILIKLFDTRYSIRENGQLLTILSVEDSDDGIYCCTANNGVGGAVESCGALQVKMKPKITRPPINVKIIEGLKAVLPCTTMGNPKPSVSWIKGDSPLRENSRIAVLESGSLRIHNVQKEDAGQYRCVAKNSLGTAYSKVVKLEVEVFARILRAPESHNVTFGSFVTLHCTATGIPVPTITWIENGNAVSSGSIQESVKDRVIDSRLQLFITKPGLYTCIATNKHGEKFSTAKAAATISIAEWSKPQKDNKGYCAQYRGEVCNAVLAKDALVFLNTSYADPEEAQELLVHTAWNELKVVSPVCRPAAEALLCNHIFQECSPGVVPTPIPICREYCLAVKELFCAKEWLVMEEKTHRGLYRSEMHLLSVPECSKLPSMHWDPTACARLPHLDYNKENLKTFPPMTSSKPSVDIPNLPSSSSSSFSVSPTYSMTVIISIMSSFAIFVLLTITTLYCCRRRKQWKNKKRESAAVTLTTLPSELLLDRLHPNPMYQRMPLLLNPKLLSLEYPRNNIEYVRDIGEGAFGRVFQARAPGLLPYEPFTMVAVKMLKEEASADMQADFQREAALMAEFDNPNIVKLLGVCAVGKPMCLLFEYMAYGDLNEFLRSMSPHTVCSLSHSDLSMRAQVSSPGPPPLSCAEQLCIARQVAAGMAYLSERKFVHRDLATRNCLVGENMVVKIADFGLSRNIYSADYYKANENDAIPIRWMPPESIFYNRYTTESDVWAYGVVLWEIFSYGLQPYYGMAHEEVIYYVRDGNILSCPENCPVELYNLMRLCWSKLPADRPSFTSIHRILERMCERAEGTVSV

[2] = target: T1, Muscle, skeletal receptor tyrosine-protein kinase (Homo sapiens); details: at 10 µM
[3] = target: T2, Serine/threonine-protein kinase Nek11 (Homo sapiens) (UniProt Q8NG66); details: at 1 µM
T2 sequence (whole entry): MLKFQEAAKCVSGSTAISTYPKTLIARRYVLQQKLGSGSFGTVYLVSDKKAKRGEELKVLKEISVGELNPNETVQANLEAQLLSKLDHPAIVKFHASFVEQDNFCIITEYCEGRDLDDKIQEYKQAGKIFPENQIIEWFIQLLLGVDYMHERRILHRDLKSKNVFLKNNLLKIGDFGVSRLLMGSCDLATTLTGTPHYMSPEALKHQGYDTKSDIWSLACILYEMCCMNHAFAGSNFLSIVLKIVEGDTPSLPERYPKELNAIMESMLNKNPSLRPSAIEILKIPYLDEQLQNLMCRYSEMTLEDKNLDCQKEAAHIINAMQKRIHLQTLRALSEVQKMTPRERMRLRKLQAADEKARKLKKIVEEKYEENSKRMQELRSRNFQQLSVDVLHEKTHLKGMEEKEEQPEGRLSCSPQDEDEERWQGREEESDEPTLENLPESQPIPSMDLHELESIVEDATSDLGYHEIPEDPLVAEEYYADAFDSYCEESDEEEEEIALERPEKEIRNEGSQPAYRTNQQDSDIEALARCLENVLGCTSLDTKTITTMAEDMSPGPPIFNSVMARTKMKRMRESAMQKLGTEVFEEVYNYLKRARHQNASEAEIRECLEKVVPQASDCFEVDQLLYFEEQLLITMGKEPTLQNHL

[4] = target: T2, Serine/threonine-protein kinase Nek11 (Homo sapiens); details: at 10 µM
[5] = target: T3, Serine/threonine-protein kinase Nek2 (Homo sapiens) (UniProt P51955); details: at 1 µM
T3 sequence (whole entry): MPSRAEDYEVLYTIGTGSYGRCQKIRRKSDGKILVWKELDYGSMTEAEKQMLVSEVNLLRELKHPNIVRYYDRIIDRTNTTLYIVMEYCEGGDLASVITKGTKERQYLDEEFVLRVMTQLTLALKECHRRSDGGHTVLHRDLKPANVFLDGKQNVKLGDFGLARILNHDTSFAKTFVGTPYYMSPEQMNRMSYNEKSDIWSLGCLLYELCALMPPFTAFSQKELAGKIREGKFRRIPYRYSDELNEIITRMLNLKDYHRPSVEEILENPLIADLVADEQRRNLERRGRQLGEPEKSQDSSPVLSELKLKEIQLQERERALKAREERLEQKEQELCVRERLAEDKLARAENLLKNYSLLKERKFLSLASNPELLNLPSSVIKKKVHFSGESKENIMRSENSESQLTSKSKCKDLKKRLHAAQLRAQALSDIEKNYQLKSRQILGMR

[6] = target: T3, Serine/threonine-protein kinase Nek2 (Homo sapiens); details: at 10 µM
[7] = target: T4, Serine/threonine-protein kinase Nek3 (Homo sapiens) (UniProt P51956); details: at 1 µM
T4 sequence (whole entry): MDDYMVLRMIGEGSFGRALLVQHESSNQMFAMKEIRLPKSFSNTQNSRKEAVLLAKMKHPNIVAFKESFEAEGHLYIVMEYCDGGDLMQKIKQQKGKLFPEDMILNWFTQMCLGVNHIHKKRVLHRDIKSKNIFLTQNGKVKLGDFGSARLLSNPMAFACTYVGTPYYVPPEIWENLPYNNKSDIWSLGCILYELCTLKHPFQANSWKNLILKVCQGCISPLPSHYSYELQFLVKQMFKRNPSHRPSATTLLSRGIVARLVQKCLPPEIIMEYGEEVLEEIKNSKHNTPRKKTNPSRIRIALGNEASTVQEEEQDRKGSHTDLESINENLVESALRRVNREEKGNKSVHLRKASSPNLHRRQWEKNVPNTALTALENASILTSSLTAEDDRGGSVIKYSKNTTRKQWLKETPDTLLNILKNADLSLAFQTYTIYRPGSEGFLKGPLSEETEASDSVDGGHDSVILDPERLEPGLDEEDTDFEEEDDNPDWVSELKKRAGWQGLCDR

[8] = target: T4, Serine/threonine-protein kinase Nek3 (Homo sapiens); details: at 10 µM
[9] = target: Serine/threonine-protein kinase tousled-like 2 (Homo sapiens) (UniProt Q86UE8); details: at 1 µM
Serine/threonine-protein kinase tousled-like 2 (Homo sapiens), sequence (Q86UE8 whole entry, looked up): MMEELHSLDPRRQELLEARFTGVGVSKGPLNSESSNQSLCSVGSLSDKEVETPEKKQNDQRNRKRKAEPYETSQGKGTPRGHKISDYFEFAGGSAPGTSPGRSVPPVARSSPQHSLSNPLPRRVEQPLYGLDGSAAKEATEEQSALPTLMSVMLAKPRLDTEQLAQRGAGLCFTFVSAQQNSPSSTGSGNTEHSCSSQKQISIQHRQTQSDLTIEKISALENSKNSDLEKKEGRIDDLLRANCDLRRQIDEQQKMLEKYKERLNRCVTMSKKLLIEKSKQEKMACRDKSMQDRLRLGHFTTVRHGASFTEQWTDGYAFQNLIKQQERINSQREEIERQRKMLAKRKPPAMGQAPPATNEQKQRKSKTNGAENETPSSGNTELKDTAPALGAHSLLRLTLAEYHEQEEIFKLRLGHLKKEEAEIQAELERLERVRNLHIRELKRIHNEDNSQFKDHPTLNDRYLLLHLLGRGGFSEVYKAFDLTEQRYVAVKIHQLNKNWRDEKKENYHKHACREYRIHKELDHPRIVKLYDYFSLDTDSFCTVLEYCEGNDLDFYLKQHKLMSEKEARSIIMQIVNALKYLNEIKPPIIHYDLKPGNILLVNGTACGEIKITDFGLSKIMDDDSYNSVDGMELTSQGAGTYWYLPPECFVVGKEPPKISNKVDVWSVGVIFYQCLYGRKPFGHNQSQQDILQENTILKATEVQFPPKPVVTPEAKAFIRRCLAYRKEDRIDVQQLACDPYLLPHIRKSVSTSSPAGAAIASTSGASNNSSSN

[10] = target: Serine/threonine-protein kinase tousled-like 2 (Homo sapiens) (UniProt Q86UE8); details: at 10 µM

| Compound | residual activity [1] [%] | residual activity [2] [%] | residual activity [3] [%] | residual activity [4] [%] | residual activity [5] [%] | residual activity [6] [%] | residual activity [7] [%] | residual activity [8] [%] | residual activity [9] [%] | residual activity [10] [%] |
| --- | --- | --- | --- | --- | --- | --- | --- | --- | --- | --- |
| CC(C)n1cnc2c(NCc3ccccc3)nc(NCCCO)nc21 | 82 | 86 | 57 | 72 | 96 | 82 | 85 | 99 | 96 | 89 |
| COc1cc2ncnc(Nc3ccc(Oc4ccccc4)cc3)c2cc1OC | 71 | 73 | 100 | 105 | 92 | 96 | 106 | 97 | 106 | 98 |
| CCC(=O)Nc1ccc2ncnc(Nc3cccc(Br)c3)c2c1 | 96 | 84 | 84 | 92 | 73 | 99 | 109 | 98 | 103 | 92 |
| Ic1cccc(CSc2nnc(-c3ccncc3)o2)c1 | 74 | 59 | 103 | 102 | 88 | 89 | 84 | 84 | 83 | 83 |
| CC(C)n1cnc2/c(=N/c3cccc(Cl)c3)nc(NCCO)[nH]c21 | 75 | 35 | 43 | 58 | 85 | 64 | 76 | 68 | 82 | 68 |
| Cc1nc2cc3nc(-c4cccs4)cnc3cc2n1C | 102 | 55 | 93 | 102 | 87 | 103 | 114 | 104 | 107 | 83 |
| O=C1NC(=O)c2cc(Nc3ccc(F)cc3)c(Nc3ccc(F)cc3)cc21 | 34 | 3 | 70 | 93 | 77 | 94 | 109 | 81 | 101 | 85 |
| N#CCCc1ccc2c(c1)-c1[nH]c3ccc([N+](=O)[O-])cc3c1CC(=O)N2 | 68 | 32 | – | 72 | – | – | 79 | 67 | – | – |
| O=C1Nc2ccc(Br)cc2/C1=C\c1cc2c([nH]1)CCCC2 | 61 | 50 | – | – | – | 101 | 102 | 97 | 107 | – |
| CC(=O)c1ccc(N2CCOCC2)cc1O | 105 | 81 | – | – | 84 | 104 | – | 77 | 103 | 95 |
| c1ccc(-c2n[nH]c3c2oc2ccccc23)cc1 | 14 | 0 | – | – | 91 | 99 | – | – | 98 | 86 |
| Cc1cc(Nc2nc(-c3ccccc3)nc3ccccc23)n[nH]1 | 21 | 4 | 66 | 50 | – | 66 | 76 | 78 | 62 | 17 |
| Cc1nc(-c2ccccc2)c(-c2ccncc2)o1 | 113 | 94 | 81 | 85 | 103 | 102 | 102 | 114 | 106 | 103 |
| O=C1c2ccccc2-[n+]2ccc3c([nH]c4ccccc43)c21 | 85 | 88 | 48 | 44 | 90 | 87 | 88 | 90 | 80 | 83 |
| O=C1NC(=O)/C(=C\c2ccc3nccnc3c2)S1 | 90 | 75 | 43 | 35 | 88 | 86 | 109 | 81 | 103 | 91 |
| Cn1cnc2cc3c(Nc4cccc(Br)c4)ncnc3cc21 | 104 | 85 | 89 | 106 | 87 | 109 | 111 | 74 | 103 | 92 |
| CCN(CC)CCCCN1c2ccccc2Oc2ccc(Cl)cc21 | 129 | 97 | 80 | 113 | 85 | 112 | 110 | 111 | 111 | 91 |
| Cc1cncc2cccc(S(=O)(=O)N3CCCN(C(=O)CN)C[C@H]3C)c12 | 90 | 67 | 88 | 86 | 78 | 92 | – | – | – | 82 |
| Cc1cccc(-c2[nH]c(C(C)(C)C)nc2-c2ccc3c(c2)OCO3)n1 | 98 | 87 | 80 | 107 | 88 | 95 | – | – | 96 | 95 |

| Compound | residual activity [1] [%] | residual activity [2] [%] | residual activity [3] [%] | residual activity [4] [%] | residual activity [5] [%] | residual activity [6] [%] | residual activity [7] [%] | residual activity [8] [%] | residual activity [9] [%] | residual activity [10] [%] |
| --- | --- | --- | --- | --- | --- | --- | --- | --- | --- | --- |
| c1ccc2c(-c3ccncc3)c[nH]c2c1 | 88 | 82 | 89 | 67 | 78 | 88 | – | – | 103 | 85 |
| O=C(O)c1ccc2c3c1cccc3c(=O)n1c3ccccc3nc21 | 105 | 94 | 80 | 93 | 123 | 102 | 93 | 97 | 104 | 97 |
| O=C(Nc1cccc(Nc2cc(Nc3cccc(C(F)(F)F)c3)ncn2)c1)C1CC1 | 96 | 48 | 117 | 103 | 73 | 96 | 95 | 63 | 102 | 97 |
| Nc1n[nH]c2nnc(-c3c(-c4ccccc4)nn4ccccc34)cc12 | – | 86 | 107 | 97 | 91 | 86 | 83 | 87 | 89 | 82 |
| COc1cc2ncnc(Nc3ccc(NC(=O)c4ccccc4)cc3)c2cc1OC | – | 98 | 96 | 103 | 105 | 95 | – | – | 109 | 86 |
| O=C1Nc2ccccc2/C1=C1/Nc2ccccc2/C1=N\OCCC(O)CO (stereo not drawn) | 20 | 3 | 41 | 35 | – | – | 71 | – | 38 | 6 |
| CO[C@@H]1[C@H](N(C)C(=O)c2ccccc2)C[C@H]2O[C@]1(C)n1c3ccccc3c3c4c(c5c6ccccc6n2c5c31)C(=O)NC4 | 32 | 13 | 47 | 49 | 82 | 86 | 102 | 37 | – | 72 |
| Nc1ccc2ncnc(NCCc3ccc(Oc4ccccc4)cc3)c2c1 | 92 | 49 | 68 | 55 | 114 | 101 | 81 | 109 | 111 | 100 |
| N#Cc1cnc2cnc(NCc3cccnc3)cc2c1Nc1ccc(F)c(Cl)c1 | 93 | 60 | 88 | 79 | – | – | 37 | 46 | 73 | 47 |
| N#CC(C#N)=C(N)/C(C#N)=C/c1ccc(O)cc1 | – | 82 | 75 | 97 | 91 | 100 | – | – | 100 | 95 |
| O=[N+]([O-])c1ccc(-c2nc(-c3ccc(F)cc3)c(-c3ccncc3)[nH]2)cc1 | 102 | 92 | 57 | 75 | 99 | 100 | 90 | 92 | 107 | 101 |
| c1ccc(-c2n[nH]cc2-c2ccnc3ccccc23)nc1 | 105 | 79 | 98 | 96 | 82 | 101 | – | – | 96 | 99 |
| CN(C)CCCn1cc(C2=C(c3c[nH]c4ccccc34)C(=O)NC2=O)c2ccccc21 | 134 | 74 | 72 | 59 | – | 105 | – | 90 | 21 | 2 |
| Cc1cc2ncc(-c3ccccc3)nc2cc1C | 101 | 75 | 97 | 93 | 92 | 105 | – | 93 | 103 | 99 |
| Cc1ccc(NC2=CC(=O)c3sc(C)nc3C2=O)cc1 | 90 | 85 | 66 | 75 | 91 | 89 | 81 | 101 | 87 | 84 |
| COc1cc2ncc(-c3ccccc3)nc2cc1OC | – | – | 87 | – | 94 | 100 | 125 | 85 | – | – |
| N#C/C(=C(\N)Sc1ccc(N)cc1)c1ccccc1C(F)(F)F | 86 | 84 | 64 | 68 | 93 | 91 | 75 | 103 | 98 | 93 |
| O=c1c2ccccc2[nH]c(=S)n1CCN1CCC(=C(c2ccc(F)cc2)c2ccc(F)cc2)CC1 | 116 | 91 | 106 | 98 | 86 | 106 | 104 | 42 | 104 | 94 |
